Luc counter: Kinase-Glo luciferase inhibition (counter-screen). Q27757. Kinase-Glo luciferase, ATP luminescence, 8 min. Potency, µM (doses to about 38.3 µM), inactives show at the top dose activity change, negative = inhibition, actives largely listed as inhibitors. hit rate 0.28% among 200,000. AID 1379; note: % is set by controls: 0 for no effect and ±100 for the full control effect; nearly all actives have a fitted effect of over 60% in size
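Luminescence was the read-out, taken after 8-minute incubation at ambient temperature. Luciferase turned over luciferin with 10 uM ATP in imidazole pH 7.2 buffer containing KCl, MgCl2, Tween 20 and BSA.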
SMN2 splice enh: enhancers of SMN2 splice variant expression; AID 1458; HEK293 SMN2-luciferase splicing reporter, luminescence, 30-36 h; Potency, µM (top dose mostly 46.1 µM), for inactives: at the top dose activity change, positive = activation, most hits filed as activators; hit rate 2.8% among 210,000; note: % of control where 0% means no effect; nearly all actives have a fitted effect of over 55% in size
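HEK293 cells carry an SMN2 minigene-luciferase reporter in which exon 7 inclusion puts luciferase in frame. Cells were seeded at 2000 cells/well, attached for 10-12 hours, then exposed to compounds for 30-36 hours at 37C before ONE-Glo luminescence.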
ELG1 genotoxic: genotoxicity induction in ELG1-luciferase HEK293T cells; HEK293T ELG1-luciferase reporter, luminescence, 16 h; hit rate 1.3% among 330,000; AID 504466; Potency, µM (highest dose often 46 µM), without a hit: top-dose activity change, positive = activation, usual class: activators; note: % of control where 0% means no effect; nearly all actives have a fitted effect of over 60% in size
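Genotoxic stress is detected as increased luminescence from luciferase-tagged ELG1 in HEK293T cells, measured with ONE-Glo after a 16 hr treatment at 37 °C.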
Rab9 promoter act: activators of Rab9 promoter | hit rate 2.8% among 320,000 | Potency, µM (highest dose often 9.22 µM), for inactives: at the highest dose activation, negative = inhibition, most hits filed as activators | Huh7 Rab9 promoter-luciferase reporter, luminescence, 24 h | AID 485297; note: % of control where 0% means no effect; nearly all actives have a fitted effect of over 60% in size
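Luminescence from Amplite-detected luciferase (10 minutes, ambient) reports Rab9 promoter activation. Before that, stable Rab9-luciferase Huh7 cells (1500/well, reduced-serum OP-MEM I plus 10% FBS) were exposed to compound for 24 hours at 37C.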
FLuc counter: counter-screen for miR-21 project: firefly luciferase inhibitors or activators | AID 588342 | Potency, µM (series often up to 57.5 µM), for inactives: at the top dose activity change, negative = inhibition, most hits filed as inhibitors | P08659 | hit rate 6.9% among 360,000 | purified FLuc, Km substrates, luminescence inhibition;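 note: plate controls were vehicle for no effect and reference inhibitor for full effect; nearly all actives have a fitted effect of over 55% in size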
Target sequence (P08659 whole entry, looked up): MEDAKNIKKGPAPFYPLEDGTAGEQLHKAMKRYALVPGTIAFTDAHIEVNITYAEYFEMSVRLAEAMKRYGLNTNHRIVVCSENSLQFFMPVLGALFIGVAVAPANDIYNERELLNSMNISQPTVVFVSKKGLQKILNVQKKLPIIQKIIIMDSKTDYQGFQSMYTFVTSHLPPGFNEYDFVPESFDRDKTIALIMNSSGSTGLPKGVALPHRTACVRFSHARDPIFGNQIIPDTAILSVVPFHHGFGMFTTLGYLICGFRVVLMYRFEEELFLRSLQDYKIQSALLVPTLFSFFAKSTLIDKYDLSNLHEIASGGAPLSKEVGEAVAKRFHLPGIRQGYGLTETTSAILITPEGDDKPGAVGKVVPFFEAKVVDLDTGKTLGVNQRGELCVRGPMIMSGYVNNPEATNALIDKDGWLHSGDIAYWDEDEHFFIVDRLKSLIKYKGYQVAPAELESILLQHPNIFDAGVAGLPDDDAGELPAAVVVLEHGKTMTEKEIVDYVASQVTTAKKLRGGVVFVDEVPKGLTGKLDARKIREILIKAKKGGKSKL
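Biochemical qHTS of compounds, final roughly 60 µM downward over six points, against 10 nM purified firefly luciferase using Km concentrations of substrates (10 uM D-luciferin, 10 uM ATP) in Tris acetate pH 7.5 buffer; luminescence output.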
NPC1 prom act: activators of NPC1 promoter. Huh7 NPC1 promoter luciferase reporter, 24 h. Potency, µM (titrated, usually from 9.22 µM), for the others: at the highest dose activation, actives largely listed as activators. hit rate 2.4% among 320,000. AID 485313; note: % of control where 0% means no effect; nearly all actives have a fitted effect of over 60% in size
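Stably transfected Huh7 (NPC1 promoter→luciferase), 1500 cells/well in Opti-MEM + 10% FBS, 2 h settle, then compound 24 h at 37 °C. Luminescence after 10 min with Amplite reagent.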
* = called active by the depositor; ? = inconclusive; / = not tested or not shown. The list is not random: actives were taken first. Their share in the collection is about 7.5%. Calls come from the whole dose curve; as a rule, active = well fitted curve in the direction sought with a large enough effect; inconclusive = small, poorly fitted or top-dose-only effect, or another doubt; inactive = no such curve, though single readings can be large; an effect the other way counts as inactive or inconclusive. Potency is the fitted concentration of half-maximal effect.

SMILES	Luc counter	SMN2 splice enh	ELG1 genotoxic	Rab9 promoter act	FLuc counter	NPC1 prom act
COc1cc(C(=O)NCC(c2ccco2)S(=O)(=O)c2cccs2)cc(OC)c1OC (stereo not drawn)	/	/	/	/	2%	/
COc1ccc(/C=C2\CCC(C3CCCC3)C2=O)cc1 (stereo not drawn)	/	/	?	3.5µM*	0.48µM*	4µM*
Cc1ccc(C2CCN(C(=O)Nc3ccc(F)cc3)C2)cc1 (stereo not drawn)	/	/	?	?	24µM*	?
COc1ccc(CN(C(=O)c2cc3ccccc3oc2=O)C2CCS(=O)(=O)C2)cc1OC (stereo not drawn)	/	?	?	?	19µM*	4µM*
COc1cccc(Cn2c(C)c(CNC3CCCCC3)c(C(=O)O)c2C)c1	/	-8%	/	/	0%	/
Cc1nn(Cc2ccccc2Cl)c(Cl)c1C(=O)NCCc1ccccc1	1%	11µM*	?	1.6µM*	3.8µM*	4µM*
CNC(=O)c1c(NC(=O)c2cc(=O)c3cc(C)c(C)cc3o2)sc2c1CCCC2	/	-3%	/	/	0%	/
CC(=C\c1ccccc1)/C=C1/SC(=S)N(C(C(=O)O)C(C)C)C1=O (stereo not drawn)	5%	-2%	0%	1%	27µM*	1%
CSc1cccc(NC(=O)/C=C/c2ccccc2)c1	-2%	?	13%	2.2µM*	4.8µM*	3.2µM*
COc1ccc(C(=O)Nc2ccc(NC(=O)c3ccco3)cc2)cc1	/	/	?	11%	-9%	0%
CC(C)c1nc2cc3ccccc3cc2[nH]1	-2%	-22%	3%	19%	19µM*	13%
O=C(Nc1nnc(-c2cc(Cl)ccc2Cl)o1)c1ccco1	/	/	?	19%	6µM*	16%
CCn1nc(NS(=O)(=O)c2ccc(NC(C)=O)cc2)c2cc3cc(C)ccc3nc21	/	/	12%	5%	11µM*	9%
Cc1ccnc2ccc(-c3nc4ccccc4o3)cc12	-13%	18µM*	?	3.5µM*	5.4µM*	?
O=C(c1ccco1)N1CCC2(CC1)CN(c1cccc(-c3ccccc3)c1)C2	-4%	-47%	/	/	/	/
Cc1ccc(OCC(=O)OCCN2C(=O)c3ccccc3C2=O)cc1C	3%	27%	-4%	1%	-2%	-4%
COc1cccc(NS(=O)(=O)c2ccc(OC)c(OC)c2)c1	-6%	-24%	-1%	-1%	6%	3%
Cc1c(CC(=O)NCCC(=O)O)c(=O)oc2cc3oc4c(c3cc12)CCCC4	/	/	-17%	-1%	17µM*	4%
O=c1c2oc3ccccc3c2ncn1Cc1ccc(Br)cc1	/	/	/	/	-9%	/
CN1CCS/C1=C\C=C1/SC(=S)N(CC(=O)O)C1=O	-1%	0%	-3%	1%	13µM*	-2%
O=C(COc1ncnc2ccccc12)c1ccc2c(c1)OCCO2	/	/	?	1.1µM*	4.8µM*	1.1µM*
O=C(NCc1ccccn1)c1cn(-c2ccccc2)nc1-c1ccc(Cl)cc1	1%	12%	0%	-5%	19µM*	-2%
CCOC(=O)c1cc(C(=O)NCc2ccc(Cl)cc2Cl)nn1C	-4%	4%	-2%	2%	-11%	-3%
O=C(Nc1ccc(F)cc1)C1COc2ccccc2O1 (stereo not drawn)	/	/	16%	25%	?	20%
CNc1nc(N)c(C(=O)Nc2cc(C)on2)s1	-7%	14µM*	13%	?	?	?
SMILES	Luc counter	SMN2 splice enh	ELG1 genotoxic	Rab9 promoter act	FLuc counter	NPC1 prom act
O=[N+]([O-])c1ccc2c(c1)N([O-])C1(CCCCC1)[N+]2=O	/	/	2%	10%	15µM*	0%
O=C(NNC(=S)Nc1ccc(Br)cc1)c1cccnc1	/	/	8%	9%	?	1%
Clc1cccc(-c2cc3nc4c(c(N5CCN(c6cnccn6)CC5)n3n2)CCCC4)c1	-1%	-60%	-1%	9%	12µM*	-1%
O=C(Nc1ccccc1N1CCOCC1)c1cc2ccccc2o1	/	/	4%	16%	9.5µM*	?
Cc1ccc(NC(=O)COC(=O)c2ccc(-n3nc(C)cc3C)cc2)c(F)c1	/	/	0%	/	/	/
COc1ccc(C)c2sc(=NC(=O)c3cccc(N4C(=O)CCC4=O)c3)n(C)c12	/	/	?	?	6.7µM*	?
Cc1cc(Nc2cccc(F)c2)n2nc(-c3ccco3)nc2n1	/	/	/	/	-1%	/
COc1ccc(N2CCN(c3cc(C)c4ccccc4n3)CC2)cc1	-3%	-28%	-11%	0%	0%	-11%
CCOc1ccc(NC(=O)CSc2ccc(-c3ccccn3)nn2)cc1	/	/	15%	0%	-8%	1%
O=[N+]([O-])c1ccc(/C=C/c2nc3ccc([N+](=O)[O-])cc3[nH]2)cc1	-3%	/	-5%	6%	?	13%
O=C(c1cccc(C(F)(F)F)c1)N(c1ccccn1)C1CCCCC1	-2%	-14%	-9%	-6%	-2%	-6%
Cc1ccc(NC(=S)NNC(=O)c2cccc([N+](=O)[O-])c2)cc1Cl	/	/	-6%	-2%	19µM*	1%
COc1cccc(/C=C/C(=O)Oc2ccc(C(=O)c3ccc(F)cc3)cc2)c1	0%	10%	2%	-4%	-10%	-2%
O=C(O)CN1C(=O)/C(=C/C=C/c2ccccc2)SC1=S	-1%	4%	0%	63%	2.7µM*	?
Nc1ccccc1C(=O)Nc1cccc(C(=O)O)c1	-18%	17%	3%	2.2µM*	2.7µM*	?
Cc1c(CC(=O)N2CCC(C(N)=O)CC2)c(=O)oc2cc3c(cc12)CCC1(CCCCC1)O3	/	/	-5%	-6%	19µM*	6%
CCOC(=O)C1CCCN(C(=O)c2cc(S(=O)(=O)N(C)C)ccc2N2CCCC2)C1 (stereo not drawn)	/	/	-5%	1%	-1%	1%
COc1ccccc1NS(=O)(=O)c1cc(C(=O)O)ccc1F	-1%	/	/	/	/	/
Cc1cccc(NC(=O)N2CCN3CCCCC3C2)c1C (stereo not drawn)	/	/	/	/	0%	/
CCCCNC(=O)c1ccc(NC(=O)CC2SC(N3CCCC3)=NC2=O)cc1 (stereo not drawn)	/	/	-4%	-4%	-1%	2%
C/C(=N\NC(=O)c1cccc(Cl)c1)c1cccc(NC(=O)c2ccco2)c1	0%	8%	-3%	0%	19µM*	-4%
COc1ccc(-c2csc(NC(=O)c3cccc(N4C(=O)CCC4=O)c3)n2)cc1OC	/	/	0%	-5%	15µM*	-2%
COc1ccc(-c2cc(CCCC(=O)NCc3ccccn3)no2)cc1	1%	-34%	10%	12%	8.5µM*	13%
